# From PubChem BioAssay
# MsrA act – bovine methionine sulfoxide reductase A activation | purified bovine MsrA, absorbance read-out | activation, % at 10.6 µM | 360,000 compounds, 0.3% hits | AID 602163; in the data active means activation above about 7.5%;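 further: 0% = vehicle and 100% = reference activator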
# MsrA inh – inhibits bovine methionine sulfoxide reductase A; purified bovine MsrA, absorbance read-out; 360,000 compounds, 0.75% hits; AID 651718; inhibition, % at 15.5 µM;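 further: 0% = vehicle wells with enzyme and 100% = reference inhibitor wells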
# rCAG RNA binder – molecules binding r(CAG) RNA repeats; AID 651821; inhibition, % at 3 µM; r(CAG) RNA repeat, TO-PRO-1 dye displacement fluorescence; 370,000 compounds, 1.3% hits;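 active means inhibition above the plate cutoff, the mean of all test compounds on that plate plus 3 SD, cut at about 35% in these data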;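 further: 0% = DMSO alone and 100% = 100 µM mitoxantrone as full dye displacement; higher means more dye released from RNA so lower well fluorescence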
# NadD block – NadD (S. aureus) enzyme inhibition. purified NadD enzyme, colorimetric absorbance read-out. inhibition, % at 20 µM. AID 602399. 360,000 compounds, 0.78% hits; in the data active means inhibition above about 26%
# MsrA conf – bovine MsrA inhibition, confirmed. 2,300 compounds, 41% hits. shares compounds with MsrA inh. AID 651822. purified bovine MsrA, absorbance read-out. inhibition, % at 15.5 µM;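 further: coupled to thioredoxin reductase with NADPH and selenocystamine and DMSO as substrate; 0% = vehicle only and 100% = full effect of reference inhibitor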
# * marks the source's active call; other numbers are inactive results; · = no result given. Hits are enriched below; roughly 2.7% of the tested compounds scored in any of these assays. Unless noted, no stated cut-off is given here; in the data, active means inhibition above about 4.5%; inactive means the rest.
SMILES,MsrA act,MsrA inh,rCAG RNA binder,NadD block,MsrA conf
COc1c(-c2ccccc2)oc2c(ccc3occc32)c1=O,-8,2,1,-9,·
Cc1c(C(=O)N/N=C/c2cccnc2)sc(N)c1C#N,-3,4.7*,4,2,3
COc1ccc(NC(=O)CN(C)C(=O)CCCSc2nc3ccccc3[nH]2)cc1,0,0,-8,3,·
CCn1nnc2cc(C(=O)O)ccc21,-1,-1,-1,-5,·
O=C(N/N=C/c1ccc([N+](=O)[O-])cc1)c1cccs1,-4,5.4*,3,0,5.0*
c1ccc2c(c1)nc(-c1ccncc1)n1nnnc21,-7,13*,2,1,12*
O=C1CS/C(=C/C(=O)c2ccccc2)N1,-6,5,2,-3,·
COCc1cc(=O)n2[nH]c(-c3ccco3)cc2n1,-3,2,5,-9,·
Cc1nc(-c2c(C(=O)NNC(=O)Nc3c(C)cccc3C)noc2C)cs1,-2,2,1,2,·
N#C/C(=C/c1cccs1)c1ccccn1,-5,5.1*,1,-3,5.4*
C/C(N)=C(/C#N)C(=O)CSc1nn(-c2ccc(Cl)cc2)c(=S)s1,-5,21*,12,-5,14*
C=CCNc1nc2ccccc2nc1NS(=O)(=O)c1ccc(F)cc1,2,1,21,-3,·
CN(c1nc2nonc2nc1NC1CC1)C1CCOC1 (centres undefined),-3,5.0*,3,5,2
COc1ccc(/C=C2\SC(N)=NC2=O)cc1,-4,4.8*,0,3,5.0*
c1ccc(-n2nnnc2-n2nnc3ccccc32)cc1,-4,23*,-2,7,22*
CCN(CC)c1ccc(C=Nc2ccc(C)cc2)c(O)c1,-2,6.9*,0,-5,6.3*
CC(N)c1csc(Nc2ccc(C(=O)NCCO)cc2)n1 (centres undefined),0,3,0,-1,·
CN1c2ccsc2C(O)=C(C(=S)Nc2ccc(F)c(Cl)c2)S1(=O)=O,-13,6.5*,67*,3,5.1*
CC1(C)CC(N2CCCCC2)=CC(=[N+]2CCCCC2)C1,-8,10*,-6,8,8.1*
Cc1onc(-c2ccccc2Cl)c1C(=O)Nc1nnc(-c2ccc(F)cc2)s1,-8,2,14,0,·
Cn1c(CCNC(=O)c2ccccc2F)nnc1SCC(=O)Nc1ccccc1F,-2,2,-2,-3,·
COc1cccc(S(=O)(=O)N(C)C[C@H]2OCc3cnnn3CCCC(=O)N([C@H](C)CO)C[C@@H]2C)c1,1,-1,2,-2,·
NS(=O)(=O)c1ccc(CCNC(=O)c2cc3ccccc3s2)cc1,0,1,19,-2,·
CC1(C)CC(N2CCOCC2)=CC(=[N+]2CCOCC2)C1,-9,10*,-1,11,5.5*
CCn1cc(C(=O)N2CCN(c3ccc(C(C)=O)cc3)CC2)c2cc(OC)c(OC)cc2c1=O,-17,6.5*,-5,2,4
SMILES,MsrA act,MsrA inh,rCAG RNA binder,NadD block,MsrA conf
COc1ccc([C@@H]2CC=C(C(=O)O)CN2S(=O)(=O)c2ccc(Cl)cc2)cc1,-1,1,16,-3,·
O=C1NC(=O)/C(=C/c2ccco2)N1,-7,7.9*,0,-4,6.2*
O=C(Nc1nnc(S(=O)(=O)Nc2ccccc2)s1)C1CCCCC1,-2,1,17,1,·
O=C1N=C(N2CCOCC2)S/C1=C/c1cccs1,-16,5.4*,2,-4,5.4*
COC(=O)C1=C(C)N(CC(C)C)C(=S)NC1c1ccc(-c2ccccc2)cc1 (centres undefined),·,1,2,·,·
CCOc1ccc(N=Nc2ccc(O)c3ncccc23)cc1,-6,0,5,10,·
O=C(Cn1nc2ccccc2n1)N/N=C/c1cc([N+](=O)[O-])ccc1O,-4,4.7*,22,-2,4
Cc1cc(N/N=C/c2ccc(O)cc2)nc(NS(=O)(=O)c2ccccc2)n1,-5,4.9*,5,4,5.3*
CCCCSc1nc2sc3c(c2c(=O)n1-c1ccccc1)CCN(C)C3,-4,5.4*,4,5,2
CCOC(=O)c1sc(C)c2c(=O)n(CC)nnc12,-4,5.7*,-3,-2,3
O=C(O)c1cccc(NS(=O)(=O)c2ccc3c(c2)C(=O)c2ccccc2C3=O)c1,-2,33*,29,-4,25*
CCOC(=O)C1CCCN(C(=O)c2cc(-c3ccncc3)nc3ccccc23)C1 (centres undefined),-2,-1,-6,0,·
O=C(Nc1ccc(C(=O)O)cc1)/C(=C\c1ccc2c(c1)OCO2)NC(=O)c1ccc(Br)o1,-7,5.1*,12,-4,3
C[C@@H]1Cn2cnc(C(=O)N[C@@H](C)c3ccccc3)c2C(=O)N1,-1,-1,2,2,·
NNC(=O)Cn1c(-c2nonc2N)nc2ccccc21,0,0,1,8,·
CCOc1ccc(S(=O)(=O)N2CCN(Cc3ccc4c(c3)OCO4)CC2)cc1C,-1,0,1,-5,·
O=C(O)c1cc(N/N=C/c2cccc3ccccc23)ccc1Cl,-1,1,12,-6,·
CCCCCCN1C=CC(=C/C=C(\C#N)C(=O)OCC)C=C1,-3,0,-66,2,·
COc1cc2cc(C(=O)N/N=C/c3ccccc3Cl)[nH]c2cc1OC,-15,1,2,-7,·
O=C(N/N=C/c1ccc(Br)s1)c1ccncc1,-8,4.7*,1,-4,4.8*
COC(=O)/C=C1/S/C(=N/NC(=O)c2ccccc2C)NC1=O,-2,6.7*,4,-2,3
CCOC(=O)N1CCC(Nc2c(-c3ccccc3)c(=O)c2=O)CC1,-3,3,1,-5,·
COc1ccc(C(=O)N/C(=C\c2cn(C)c3ccccc23)C(=O)NCCN2CCOCC2)cc1OC,-12,4.8*,4,-3,4
CCOC(=O)c1ccc(Nc2c(OCC)c(=O)c2=O)cc1,-7,5.9*,6,-4,3
Cc1ccc(Cl)cc1NC(=O)C[n+]1ccc(Cc2ccc([N+](=O)[O-])cc2)cc1,-3,6.6*,14,3,1
CN1CCN(c2nc(C#N)cc(-c3ccccc3)n2)CC1,-5,5.0*,-4,-2,1
CCOc1ncccc1C(=O)Nc1ccc(S(=O)(=O)Nc2nccs2)cc1,-2,1,26,-5,·
CC(C)CNC(=O)[C@H](Cc1ccccc1)NC(=O)c1cccs1,1,1,-2,1,·
COc1cc(/C=C(\C(=O)O)c2ccc(S(=O)(=O)N3CCCC3)s2)cc(OC)c1,-1,3,26,-5,·
C[C@@H]1CC[C@@]23COC(=O)C2=CCC[C@@H]3[C@@]1(C)CC/C(=C/CO)CO,-1,0,-2,5,·
